Results: PubChem BioAssay AID2501 (Southern Research Specialized Biocontainment Screening …, 2010)
Several values for one entry are separate records, joined by “and”; a condition that tells them apart may be missing. Equal values may be shown once. The whole screen tested about 2,200 compounds, of which about 1,200 (55%) were called active. So high a share suggests a set chosen from earlier hits. This is one part of the list. A number with no mark means an inactive call. No cut-off is given here; in the data, nearly all actives have IC50 up to about 92 µM.

Assay: counter assay for TAg ATPase ADP read-out – biochemical, ADP-Hunter, fluorescence, counter-screen (AID 2501);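 note: purified T antigen ATPase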;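 for inhibition: 0% = enzyme with vehicle and 100% = reference inhibitor wells; higher means more inhibition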
Conditions: series mostly up to 100 µM; inhibition: at the top concentration

SMILES | IC50 | inhibition
COc1cc(/C=C2\SC(=S)N(C(C(=O)O)c3ccccc3)C2=O)ccc1O (stereo unspecified) | 7.98 µM (active) | –
Cc1cc(C)c2c(=O)n(CC(=O)Nc3cccc(Cl)c3C)sc2n1 | – | -7.59%
O=C1c2ccccc2NC2(CCCCC2)N1c1ccc(O)cc1 | 5.01 µM (active) | –
CCOc1ccc(N2CSC3=C(C#N)C(c4ccco4)CC(=O)N3C2)cc1 (stereo unspecified) | 10.4 µM (active) | –
Cc1cc(C)c2nc(-c3ccco3)cc(C(=O)O)c2c1 | – | -31.8%
CCOc1ccccc1N1CSC2=C(C#N)C(c3c(OC)ccc4ccccc34)CC(=O)N2C1 (stereo unspecified) | 81.2 µM (active) | –
N#Cc1c(-c2ccco2)cc(-c2ccccc2)[nH]c1=O | – | -12.2%
CCOC(=O)N1[C@@H]2C=C(C)[C@@H]2[C@@H]2[C@@H](C)C(=O)N21 | – | 12%
COc1ccc(C2CC(=O)N3CN(c4ccc(C)c(Cl)c4)CSC3=C2C#N)cc1 (stereo unspecified) | – | 24.2%
Cc1ccc(NC(=O)NCCN2CCCCC2)cc1Cl | – | 14.2%
CCOc1c(Br)cc(CNc2ccc(N3CCOCC3)cc2)cc1OC | 6.04 µM (active) | –
OCc1ccccc1SSc1ccccc1CO | – | 11.8%
CN(C)c1ccc(NC(=O)Cn2ncn3c(cc4ccccc43)c2=O)cc1 | 10.4 µM (active) | –
COc1cc(/C=C2/C(=O)c3cccc([N+](=O)[O-])c3C2=O)c(Br)cc1O | 23.4 µM (active) | –
N#C/C(C(=O)Nc1ccc(Cl)cc1)=C(/S)Nc1ccccc1 | 21.8 µM (active) | –
C#CCOCCOCCOCCNc1nc(N2CCN(C(=O)CCCCCCCCCCNC(=O)[C@H](CCCCN)n3cc(C[C@@H](C)CC)nn3)CC2)nc(N2CCN(C(=O)CCCCCCCCCCNC(=O)[C@H](CCCCN)n3cc(C[C@@H](C)CC)nn3)CC2)n1 | – | 0.98%
Cc1ccc(N/C(C(Cl)=C(Cl)Cl)=C(/Cl)[N+](=O)[O-])c(C)c1 | – | 13.1%
CCc1ccc2nc3n[nH]c(N)c3cc2c1 | 5.76 µM (active) | –
CCOc1ccc(N2Nc3n[nH]c(N)c3N2)cc1 | 5.65 µM (active) | –
Cc1cccc(-c2nn(-c3ccccc3)cc2C(=O)Nc2cccc(S(=O)(=O)NC3=NCCC3)c2)c1 | – | 10.6%
Cc1ccc(-c2nc3ncccn3c2NC2CCCCC2)o1 | 6.91 µM (active) | –
CO[C@@H]1O[C@@H]2COC(c3ccccc3)O[C@@H]2[C@@H](OC)[C@@H]1O (stereo partly specified) | – | -34.3%
COc1cc(/C=N/NS(=O)(=O)c2ccc(C)c([N+](=O)[O-])c2)ccc1O | 8.36 µM (active) | –
COc1ccc(S(=O)(=O)Nc2c(O)ccc3ccccc23)cc1OC | 54.9 µM (active) | –
Cc1c(N2C(=O)/C(=C\c3ccccc3O)SC2=S)c(=O)n(-c2ccccc2)n1C | 54.7 µM (active) | –
C=CCn1c(=S)[nH]c2scc(-c3ccco3)c2c1=O | 26.9 µM (active) | –

SMILES | IC50 | inhibition
CN(C)S(=O)(=O)c1cccc(-n2sc3ccccc3c2=O)c1 | 8.98 µM (active) | –
CC(C)(C)c1ccc(-c2nc(O)c(CC(=O)O)s2)cc1 | – | 26.8%
COc1ccc(N2CSC3=C(C#N)C(c4cccc(OC)c4OC)CC(=O)N3C2)cc1 (stereo unspecified) | 5.84 µM (active) | –
COc1cccc(CN2CCN(Cc3nc(-c4cccs4)oc3C)CC2CCO)c1 (stereo unspecified) | < 1.56 µM (active) | –
CC(=O)N1N=C(c2ccc(C)cc2)CC1c1ccco1 (stereo unspecified) | – | 27.2%
O=C(c1ccc2ccccc2c1)N1CCN(c2ccc(O)cc2)CC1 | 4.79 µM (active) | –
Cc1ccc(C(=O)N(Cc2ccc3c(c2)OCO3)Cc2nc3ccccc3c(=O)[nH]2)cc1 | – | 9.42%
Oc1ccc(-c2nc3ncccn3c2Nc2ccc3c(c2)OCO3)cc1 | 5.13 µM (active) | –
CCOc1ccc(N2C(=O)CC(N3CCOCC3)C2=O)cc1 (stereo unspecified) | – | -1.89%
CN(C)c1ccc(NC(=O)CCN2CCN(c3ccccn3)CC2)cc1 | 4.88 µM (active) | –
C#CCOCCOCCOCCNc1nc(N2CCN(C(=O)CCCCCCCCCCNC(=O)[C@H]([C@@H](C)CC)n3cc(CCCCN=C(N)N)nn3)CC2)nc(N2CCN(C(=O)CCCCCCCCCCNC(=O)[C@H](CCCCN)n3cc(C[C@@H](C)CC)nn3)CC2)n1 | – | -2.74%
N#CC1(NC(=O)COC(=O)c2cc(O)c3ccccc3c2O)CCCCC1 | – | -260%
CCOC(=O)CN1C(=O)CC(c2ccc([N+](=O)[O-])cc2)C1=O (stereo unspecified) | – | -22.7%
COc1ccc(Cl)cc1NC(=S)N1CCC(c2ccc(C)cc2)C1 (stereo unspecified) | – | 9.81%
COc1ccc(Nc2nc(-c3ccc4c(c3)NC(=O)CO4)cs2)cc1 | – | 23.8%
CNC(=O)c1ccc(-c2sc3nc(N4CCOCC4)c4c(c3c2N)CCCC4)o1 | 14.8 µM (active) | –
CCOC(=O)c1c(NC(=O)c2ccc(S(=O)(=O)N(C)CC3CCCO3)cc2)sc2c1CC(C)(C)NC2(C)C (stereo unspecified) | – | 0.64%
Cc1ccc(S(=O)(=O)N2CCN(CC(=O)N/N=C\c3ccc(O)c(O)c3)CC2)cc1 | 3.2 µM (active) | –
O=C(Cc1nnc(NC(=O)c2ccccc2)s1)N/N=C\c1ccc(O)c(O)c1 | 1.55 µM (active) | –
CCc1cc(C(=O)N/N=C/c2ccc(O)cc2)c2ccccc2n1 | 2.69 µM (active) | –
O=C(O)c1ccccc1NS(=O)(=O)c1cccc(-n2sc3ccccc3c2=O)c1 | 9.24 µM (active) | –
C#CCOCCOCCOCCNc1nc(N2CCN(C(=O)CCCCCCCCCCNC(=O)[C@H]([C@@H](C)CC)n3cc(CCCCN=C(N)N)nn3)CC2)nc(N2CCN(C(=O)CCCCCCCCCCNC(=O)[C@H]([C@@H](C)CC)n3cc(CCCCN=C(N)N)nn3)CC2)n1 | – | 2.94%
COc1cc(/C=C2/C(C)=C(C#N)c3nc(N)c(C#N)c(C)c32)ccc1OCC(=O)O | – | 16.5%
O=[N+]([O-])c1ccc(S(=O)(=O)N2CCSC2c2ccco2)cc1 (stereo unspecified) | – | -53.9%
O=C(/C=C/c1ccc(O)c(O)c1)O[C@@H]1C[C@](O)(C(=O)O)C[C@@H](O)[C@H]1O | 4.26 µM (active) and 8.41 µM (active) | –
